Screens (PubChem)
An excerpt weighted towards active compounds, which were near 1.5% of everything screened.
CCHFV vOTU inh – CCHFV vOTU protease inhibitors, primary screen, biochemical, Pep-AMC substrate, fluorescence. inhibition, % at 11.5 µM. 0.55% of 370,000 active. Crimean-Congo hemorrhagic fever virus L polyprotein viral ovarian tumor (vOTU) protease …; in the data active = inhibition above about 30%; also: 0% = vehicle wells with enzyme and 100% = no enzyme wells
Sa RN4220 lethal – growth inhibition of S. aureus RN4220, primary screen, OD600; inhibition, % (concentration not given with the values); AID 1259311, 2017; 16 h; 0.33% of 330,000 active; in the data active = inhibition above about 85%;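 also: plate controls were untreated cells for no effect and reference antibiotic for full effect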
Sa ugtP lethal – growth inhibition of ugtP-null S. aureus, primary screen, RN4220 ugtP deletion, OD600. 16 h. growth inhibition, % (no concentration beside the values). 0.54% of 330,000 active. AID 1259309, 2017; in the data active = growth inhibition above about 68%;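 also: plate controls were untreated wells for no effect and antibiotic for full effect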
DUSP3 inh – VHR1 phosphatase inhibitors, primary screen, biochemical, absorbance, uHTS. recombinant VHR phosphatase, pNPP absorbance. Dual specificity protein phosphatase 3 (Homo sapiens), P51452. AID 1654, 2009. inhibition, % at 13.3 µM. 0.52% of 290,000 active; in the data active = inhibition above about 50%
Target sequence (P51452 whole entry, looked up): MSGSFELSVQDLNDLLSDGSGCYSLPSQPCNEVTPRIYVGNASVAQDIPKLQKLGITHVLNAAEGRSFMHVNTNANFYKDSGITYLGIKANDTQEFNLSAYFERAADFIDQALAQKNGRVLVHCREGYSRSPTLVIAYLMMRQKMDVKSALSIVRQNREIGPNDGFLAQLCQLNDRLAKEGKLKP
SSB-PriA inh – inhibitors of Klebsiella pneumoniae PriA binding to SSB C-terminal tail, primary screen, biochemical, AlphaScreen | PriA–SSB C-terminal tail interaction (Klebsiella pneumoniae) | AlphaScreen SSBct-PriA binding, biotinylated peptide | inhibition, % at 33 µM | 0.6% of 430,000 active; in the data active = inhibition mostly above about 37%, no sharp cut-off; inactive = mostly below about 20%;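 also: plate controls were negative control peptide for no effect and reference peptide for full effect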
Active calls of the source: *; . = not tested or not shown.

SMILES | CCHFV vOTU inh | Sa RN4220 lethal | Sa ugtP lethal | DUSP3 inh | SSB-PriA inh
CCOC(=O)Cn1nc(-c2ccccc2)c2ccccc2c1=O | -2 | 5 | 5 | -21 | -6
CC(C)(C)CN1C(=O)C(=O)NC[C@H]1Cc1ccc(O)cc1 | -2 | . | . | -13 | -6
CCOC(=O)c1c(C)n(Cc2ccccc2)c2ccc(OCC(O)Cn3nc(C)nc3C)cc12 (stereo not given) | 10 | 3 | 5 | -23 | 104*
CN1CCN(c2ccc([N+](=O)[O-])c(N3CCCCC3)c2)CC1 | 6 | 6 | 5 | 15 | 1
CC(=O)OC1C[C@@]2(C)C(CC(O)C3[C@@]4(C)CCC(O)C(C)C4CC[C@@]32C)C1=C(CCC=C(C)C)C(=O)O (stereo not given in full) | . | 100* | 100* | . | .
COc1cc2c(cc1OC)C(c1cccc(Br)c1)CC(=O)N2 (stereo not given) | -13 | 4 | 11 | 47 | 6
COC(=O)NN=C1CC(=NNC(=O)OC)c2ccccc21 | . | 6 | 6 | . | -1
O=C(NC1CCCCC1)C(c1ccnc2ccccc12)N1CCc2ccccc2C1 (stereo not given) | 76* | . | . | . | .
O=C(NCc1cccnc1)c1sc2cc(Cl)ccc2c1Cl | -1 | 3 | 0 | 50* | 0
CCCCn1c(NS(=O)(=O)c2ccc3ccccc3c2)c(S(=O)(=O)c2ccc(C)cc2)c2nc3ccccc3nc21 | . | . | . | . | 51
CC1(C)S[C@@H]2[C@H](NC(=O)[C@H](N)c3ccccc3)C(=O)N2[C@H]1C(=O)O | -3 | . | . | 16 | 10
Cc1cc(C)cc(C(=O)NC(=S)Nc2ccc3c(c2)OCCO3)c1 | -13 | 6 | 93* | 14 | 6
COc1cccc(CNC(=O)C(=O)NCC2CCN(c3ccccn3)CC2)c1 | . | . | . | . | -14
COc1cc(OC)cc(C(=O)N(CCCn2ccnc2)c2nc3cc(C)cc(C)c3s2)c1 | . | . | . | . | 40*
CCOc1ccccc1N1CCN(Cc2ccc(OC)c(OC)c2)CC1 | -6 | 0 | 4 | -8 | -2
O=C(CN1CCN(CCN2C(=O)c3cccc4cccc(c34)C2=O)CC1)c1ccc(Cl)cc1 | . | . | . | -2 | .
CS(=O)(=O)N(CC(=O)N1CCN(Cc2ccccc2)CC1)c1ccccc1Br | 12 | 3 | 3 | 15 | -8
CCOc1ccc(CC(=O)Nc2c3c(nn2-c2ccccc2)CCC3)cc1 | . | . | . | . | -13
N#Cc1cccnc1OC1CCN(C(=O)Cn2cccn2)CC1 | . | . | . | . | 0
O=C(Nc1nnc(-c2ccno2)o1)C1COc2ccccc2O1 (stereo not given) | . | . | . | . | 21
CCCCCc1cc(=O)oc2c(C(CCN3CCCC3)c3ccc(N(C)C)cc3)c(OC)cc(OC)c12 (stereo not given) | 8 | -5 | 1 | -12 | 50*
O=C(NN=CC1C(=O)NC(=S)N(c2ccccc2)C1=O)c1cc(Br)c(O)c(Br)c1 (stereo not given) | . | 7 | 1 | . | 62*
COc1ccc2sc(N(CCCN3CCOCC3)C(=O)c3cccc([N+](=O)[O-])c3)nc2c1 | . | . | . | . | 47*
CS(=O)(=O)N1CCCC(C(=O)Nc2ccc(-c3nc4ccccc4o3)cc2)C1 (stereo not given) | . | . | . | . | 0
CCCCCCCCC[n+]1cccc2c3ccccc3ccc21 | . | 100* | 100* | 7 | -28
SMILES | CCHFV vOTU inh | Sa RN4220 lethal | Sa ugtP lethal | DUSP3 inh | SSB-PriA inh
CCOc1ccc(/C=C/C(=O)Oc2ccccc2)cc1 | -7 | 12 | 14 | 52* | -21
O=[N+]([O-])c1ccc(N2CCN(C(=S)Nc3cccc(F)c3)CC2)cc1 | 22 | 1 | 2 | 50* | -2
O=C(CCSc1ccc(Cl)cc1)c1ccco1 | -4 | 2 | 84* | . | -12
COCCN1CCCc2ccc(NS(=O)(=O)c3cc(Cl)ccc3C)cc21 | . | . | . | . | 57*
NC(=O)c1ccc(N=C2C(=O)Nc3ccc([N+](=O)[O-])cc32)cc1 | 116* | -3 | 4 | 27 | 5
O=C(Cc1ccccc1)Nc1nnc(-c2ccco2)o1 | 1 | 5 | 3 | 17 | 1
O=C(Nc1cccc(-c2csc(Nc3ccc(Cl)cc3)n2)c1)c1cccc(C(F)(F)F)c1 | 14 | 89* | 76 | 11 | 6
CC1CCCCN1CCCNC(=O)CN1C(=O)CSc2ccc(S(=O)(=O)N3CCOCC3)cc21 (stereo not given) | 14 | 2 | 4 | 50* | 9
CCOc1cc(CN2CCCCCC2)ccc1OC | -2 | -3 | 3 | 57* | -2
O=C(Cn1cnc2ccccc21)N1CC(N2C(=O)CCC2=O)C1 | . | . | . | . | -8
CCCCN(C(=O)CCC(=O)Nc1cc(C)on1)C(C(=O)NC1CCCC1)c1ccc(OCC)cc1 (stereo not given) | 37* | 3 | 4 | 33 | -3
O=C(CN1C(=O)C2CCCCC2C1=O)Nc1nc(-c2ccccn2)cs1 (stereo not given) | 9 | 6 | -14 | -7 | 81*
